Test results as given in the supplement of paper PMC8975748.
Where a name gives a salt, the structure may show the parent alone.

Each compound was assayed on Saccharomyces cerevisiae BY4741 SeMeCo community (assay: z-score of subpopulation abundance vs DMSO median, subpopulation auxotrophic for LU; higher = larger share of this subpopulation than in DMSO controls). Details: 10 µM; 24 h; SM minimal medium; subpopulation (auxotrophy): LU.
Method in brief: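 Cells of a Saccharomyces cerevisiae BY4741 community, carrying four plasmids that each restored one auxotrophy and encoded a distinct fluorescent protein, were pre-grown overnight to OD600 1.0 and diluted to 0.3. A 70 µl volume was added to 384-well plates acoustically predosed with library drugs (10 µM final) and grown 24 h in minimal SM medium. After paraformaldehyde fixation, automated confocal microscopy was used, with single-auxotroph fluorescent strains for thresholds and autofluorescence correction. The abundance of each subpopulation was scored as a z-score against the vehicle-well median.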

SMILES	z-score of subpopulation abundance
O=C(Cn1cnnn1)N[C@@H]1C(=O)N2C(C(=O)O)=C(CSc3nncs3)CS[C@H]12 [Ceftezole]	0.9
O=C(NCCN1CCOCC1)c1ccc(Cl)cc1	0.18
C=C[C@]1(C)C[C@@H](OC(=O)CSC(C)(C)CNC(=O)[C@H](N)C(C)C)[C@]2(C)[C@H](C)CC[C@]3(CCC(=O)[C@H]32)[C@@H](C)[C@@H]1O [Valnemulin HCl]	0.87
CN1CCN(CCCN2c3ccccc3Sc3ccc(C(F)(F)F)cc32)CC1 [Trifluoperazine 2HCl]	-0.4
CCCCCCCCN=c1ccn(CCCCCCCCCCn2ccc(=NCCCCCCCC)cc2)cc1 [Octenidine Dihydrochloride]	14.2
CC1(C)S[C@@H]2[C@H](NC(=O)Cc3ccccc3)C(=O)N2[C@H]1C(=O)O [Penicillin G Sodium]	0.16
CC(C)[C@H]1CC[C@H](C(=O)N[C@H](Cc2ccccc2)C(=O)O)CC1 [Nateglinide]	0
Nc1ccc(S(=O)(=O)NC(=O)c2ccccc2)cc1 [Sulfabenzamide]	-0.03
COc1ccc(C(=O)NCc2ccc(OCCN(C)C)cc2)cc1OC [Itopride hydrochloride]	0.56
COc1ccc(-c2nc3cc(C4=NNC(=O)CC4C)ccc3[nH]2)cc1 (centres undefined) [Pimobendan]	0.46
CC(C)N1CCN(c2ccc(OCC3COC(Cn4cncn4)(c4ccc(Cl)cc4Cl)O3)cc2)CC1 (centres undefined) [Terconazole]	-0.65
COc1cc([C@@H]2c3cc4c(cc3[C@@H](O[C@@H]3O[C@@H]5CO[C@@H](c6cccs6)O[C@H]5[C@H](O)[C@H]3O)[C@H]3COC(=O)[C@H]23)OCO4)cc(OC)c1O [Teniposide]	0.76
COc1ccc2c(c1)c(CC(=O)O)c(C)n2C(=O)c1ccc(Cl)cc1 [Indomethacin]	-0.17
N[C@@H](CCC(=O)O)C(=O)O [(S)-Glutamic acid]	-0.36
CC1(C)S[C@@H]2[C@H](NC(=O)Cc3ccccc3)C(=O)N2[C@H]1C(=O)O [Benzylpenicillin potassium]	0.51
NC(=O)c1cnccn1 [Pyrazinamide]	0.31
Cc1nnc(NS(=O)(=O)c2ccc(N)cc2)s1 [Sulfamethizole]	-0.31
CCC[C@@H]1C[C@@H](C(=O)N[C@@H]([C@H]2O[C@H](SC)[C@H](OP(=O)(O)O)[C@@H](O)[C@H]2O)[C@H](C)Cl)N(C)C1 [Clindamycin Phosphate]	0.78
CN[C@@H]1[C@H](O[C@H]2[C@H](O[C@H]3[C@H](O)[C@@H](O)[C@H](N=C(N)N)[C@@H](O)[C@@H]3N=C(N)N)O[C@@H](C)[C@]2(O)C=O)O[C@@H](CO)[C@H](O)[C@H]1O [Streptomycin sulfate]	-0.25
O=c1[nH]cnc2c1ncn2[C@@H]1O[C@H](CO)[C@@H](O)[C@H]1O [Isoprinosine]	-1.21

SMILES	z-score of subpopulation abundance
C=C1c2cccc(O)c2C(O)=C2C(=O)[C@]3(O)C(O)=C(C(N)=O)C(=O)[C@@H](N(C)C)[C@@H]3[C@@H](O)[C@H]12 [Methacycline HCl]	-0.95
COC(=O)C1=C(C)NC(C)=C(C(=O)OC)C1c1ccccc1[N+](=O)[O-] [Nifedipine]	0.14
Nc1ccc(S(=O)(=O)c2ccc(N)cc2)cc1 [Dapson]	0.91
NC(CO)(CO)CO [Trometamol]	0.36
C[C@]1(COc2ccc(N3CCC(Oc4ccc(OC(F)(F)F)cc4)CC3)cc2)Cn2cc([N+](=O)[O-])nc2O1 [Delamanid]	0.18
Nc1nc(=O)[nH]cc1F [Flucytosine]	0.49
CO[C@@H]1[C@@H](O[C@@H]2O[C@H](C)[C@@H](O[C@H]3C[C@@](C)(O)[C@@H](O)[C@H](C)O3)[C@H](N(C)C)[C@H]2O)[C@@H](CC=O)C[C@@H](C)[C@@H](O[C@H]2CC[C@H](N(C)C)[C@@H](C)O2)/C=C/C=C/C[C@@H](C)OC(=O)C[C@H]1OC(C)=O [Acetylspiramycin (ASPM)]	0.65
C[C@]12CC[C@@H]3c4ccc(OS(=O)(=O)O)cc4CC[C@H]3[C@@H]1CCC2=O [Estropipate]	-0.6
COc1ccnc(C[S+]([O-])c2nc3cc(-n4cccc4)ccc3[nH]2)c1C (centres undefined) [Ilaprazole sodium]	-0.87
CN1C[C@@H]2C[C@H]1CN2c1cc2c(cc1F)c(=O)c(C(=O)O)cn2C1CC1 [Danofloxacin Mesylate]	-0.89
c1ccc(-c2ccc(C(c3ccccc3)n3ccnc3)cc2)cc1 (centres undefined) [Bifonazole]	-0.8
CO/N=C(\C(=O)N[C@@H]1C(=O)N2C(C(=O)O)=CCS[C@H]12)c1csc(N)n1 [Ceftizoxime]	-0.12
CN(C)[C@@H]1C(=O)C(C(N)=O)=C(O)[C@@]2(O)C(=O)C3=C(O)c4c(O)ccc(Cl)c4[C@@H](O)[C@H]3C[C@@H]12 [Demeclocycline HCl]	-0.08
C#C[C@]1(O)CC[C@H]2[C@@H]3CCC4=Cc5oncc5C[C@]4(C)[C@H]3CC[C@@]21C [Danazol]	0.13
Nc1c(Br)cc(Br)cc1CN[C@H]1CC[C@H](O)CC1 [Ambroxol HCl]	-0.9
CCOC(=O)c1ccc(N)cc1 [Benzocaine]	-1.24
O=C1c2c(O)ccc(O)c2C(=O)c2c(NCCNCCO)ccc(NCCNCCO)c21 [Mitoxantrone 2HCl]	3.06
c1ccc2[nH]c(-c3cscn3)nc2c1 [Thiabendazole]	-0.61
C[C@@H](O)[C@H]1C(=O)N2C(C(=O)[O-])=C(SC3Cn4cnc[n+]4C3)[C@H](C)[C@H]12 (some centres undefined) [Biapenem]	-1.32
